# Cruzain inh noDet – blocks cruzain activity in detergent-free assay | P25779 | actives 2.3% (n = 200,000) | AID 1476 | Potency, µM, inactives show max response, negative = inhibition, hits mostly inhibitors | purified cruzain, Z-FR-AMC fluorescence, no detergent;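 further: plate controls were enzyme without inhibitor for no effect and buffer without enzyme for full effect; nearly all actives have a fitted effect of over 40% in size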
# Target sequence (P25779 123-467 limits assumed): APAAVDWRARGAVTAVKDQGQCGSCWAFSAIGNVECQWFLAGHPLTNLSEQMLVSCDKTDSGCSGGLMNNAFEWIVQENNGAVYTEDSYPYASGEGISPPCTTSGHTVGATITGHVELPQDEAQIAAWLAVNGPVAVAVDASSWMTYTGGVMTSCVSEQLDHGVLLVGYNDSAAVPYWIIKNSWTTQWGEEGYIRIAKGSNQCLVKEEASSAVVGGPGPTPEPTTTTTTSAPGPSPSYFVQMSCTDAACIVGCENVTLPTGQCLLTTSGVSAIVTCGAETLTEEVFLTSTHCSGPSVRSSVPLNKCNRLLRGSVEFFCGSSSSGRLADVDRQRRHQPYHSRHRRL
#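 Purified cruzain at 1.5 nM, pre-incubated 15 min with compound at room temperature in 100 mM sodium acetate pH 5.5, 5 mM DTT, 0.00005% Triton X-100. Reaction started with 2 uM Z-FR-AMC; AMC fluorescence increase over 60 s gives rate.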
# Cruzain inh Det – cruzain (T. cruzi) inhibition with detergent; P25779; purified cruzain, Z-FR-AMC fluorescence, 0.01% Triton; Potency, µM, for inactives: max response, negative = inhibition, hits mostly inhibitors; actives 0.43% (n = 200,000);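 further: plate controls were neutral wells for no effect and buffer without enzyme for full effect; nearly all actives have a fitted effect of over 40% in size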
#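 15 min RT preincubation of 1.5 nM cruzain with compound, then 2 uM Z-FR-AMC added; kinetic AMC fluorescence, 60 s delta. Triton X-100 0.01%, pH 5.5.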
# Numbers without * were called inactive; u = inconclusive. An excerpt weighted towards active compounds, which were near 2.4% of everything screened. The call rests on the fitted dose curve; in most records, active means well fitted curve in the direction sought with a large enough effect; inconclusive means small, poorly fitted or top-dose-only effect, or another doubt; inactive means no such curve, though single readings can be large; an effect the other way counts as inactive or inconclusive. Potency means the concentration at half of the fitted maximal effect.
SMILES,Cruzain inh noDet,Cruzain inh Det
c1ccc2sc(N3CCN(Cc4ccc5c(c4)OCO5)CC3)nc2c1,3%,0%
COc1ccccc1C(=O)Nc1ccc2c(c1)nc(CCNC(C)=O)n2C,-10%,1%
Nc1nnc(SCCCC(=O)c2ccccc2)s1,2%,0%
COc1ccc(NC(=O)CC2C(=O)N(c3cccc(C)c3)C(=O)N2Cc2cccnc2)cc1 (configuration not stated),7%,-1%
COc1ccccc1CNC(=O)Cc1c(C)c2c(cc(C)c3c(C)c(C)oc32)oc1=O,-6%,1%
Nc1ncc(S(=O)(=O)NCc2ccccc2)cn1,-11%,-3%
Cc1ccccc1-c1nnc(SCC(=O)N2CCCCC2)o1,-2%,-2%
O=C(COc1ccccc1-c1ccccc1)N/N=C/c1ccc2ccccc2c1,20µM*,-2%
CC(=O)c1ccc(NC(=O)c2ccc3c(c2)N(Cc2cccc(Cl)c2)C(=O)c2ccccc2S3=O)cc1 (configuration not stated),-14%,0%
OC[C@@H]1[C@@H](c2ccc(Cl)cc2)C(c2cccc(Cl)c2)=NN1c1ccccc1,25µM*,2%
COc1ccc(-n2nc3c(c2NC(=O)C(=O)NCc2ccccc2)CSC3)cc1,7.9µM*,-1%
Cc1ccc(/C=C2/SC(=S)N(CCC(=O)N3CCN(c4ccccc4)CC3)C2=O)cc1,-8%,1%
O=c1cc(-c2ccccc2)n2c(SCc3cccc([N+](=O)[O-])c3)nnc2[nH]1,16%,0%
Cc1cccc(NC(=S)N/N=C/c2c[nH]c3ccccc23)c1,-24%,u
COc1ccc(/C=C/C(=O)Oc2ccc(/C=N\NC(=O)c3ccc(F)cc3)cc2)cc1,7.9µM*,0%
Cc1ccc2c(CC(=O)Nc3ccc(N4CCN(C)CC4)cc3C)coc2c1,25µM*,1%
N[C@@H](CSCc1ccccc1)C(=O)O,-6%,4%
Nc1c(C(=O)c2ccccc2)sc2snc(SCC(=O)c3ccccc3)c12,13µM*,-28%
CC1(C)Cn2c(nnc2-c2ccccc2)S1,7%,8%
CC(NCc1ccc2c(c1)n(C)c(=O)n2C)c1ccccc1 (configuration not stated),0%,3%
CC(=O)c1ccc(N2CCN(c3ncnc4onc(-c5ccc(Cl)cc5)c34)CC2)cc1,3.2µM*,-16%
Cc1nc(NC(=O)c2ccc([N+](=O)[O-])cc2Cl)sc1C(=O)N(C)C,-14%,16µM*
COc1cc2ccccc2cc1C(=O)Nc1ccc(Cl)c(-c2nc3ccccc3o2)c1,3.2µM*,-2%
C[C@@H](C(=O)Nc1ccc2ccccc2c1)[C@@H]1C[C@@]1(C)[C@@H](NC(=O)c1ccccc1)c1ccccc1,u,-2%
COc1cccc(-n2c(=O)c3sc4ccccc4c3n(CC(=O)Nc3ccc(F)cc3F)c2=O)c1,-8%,-2%
SMILES,Cruzain inh noDet,Cruzain inh Det
COC(=O)c1ccc(NC(=O)CSc2cn(CC(=O)N3CCCCCC3)c3ccccc23)cc1,u,-7%
CCc1ccc(-c2csc(NC(=O)COC(=O)CCc3nc4ccccc4s3)n2)cc1,13µM*,-3%
Cc1[nH]n(-c2ncc(-c3ccccc3)s2)c(=O)c1C(c1ccc(Cl)cc1)C(C#N)C#N (configuration not stated),13µM*,u
CC[C@@H]1C(c2cccc(Cl)c2)=NN(c2ccc(Br)cc2)[C@H]1C(=O)N1CCOC1=O,u,-3%
O=c1cc(CSc2ccccc2)[nH]c(=S)[nH]1,-3%,3%
COc1cc(OC)c(NC(=O)Cn2nc(C)n3cccc3c2=O)cc1Cl,-4%,-27%
COc1ccc(CNC(=O)CCCCCn2c(=O)[nH]c3ccccc3c2=O)cc1,-9%,1%
CCOc1ccc(-c2nnc(SCC(=O)Nc3cccc(Cl)c3C)o2)cc1,u,-6%
COc1ccc(NS(=O)(=O)c2ccc(N/N=C(\C)c3ccncc3)c([N+](=O)[O-])c2)cc1,13µM*,-8%
Cc1ccc(C(=O)c2cn(Cc3c(F)cccc3Cl)c3nc(C)ccc3c2=O)cc1,-14%,-1%
COc1ccc(C(=O)N(Cc2ccc(N(C)C)cc2)Cc2ccco2)cc1Cl,-6%,-8%
Cc1ccc(NC(=O)CCn2c(=O)oc3ccccc32)cc1,-3%,1%
CCSc1nnc([C@H](Cc2ccccc2)NC(=O)OC(C)(C)C)o1,-4%,-8%
CCn1cnc2c(Nc3cccc(Cl)c3)nc(N[C@@H]3CCCC[C@@H]3N)nc21,9%,-4%
CC(=O)c1ccc(NC(=O)C(=O)c2cn(CC(=O)N3CCCCC3)c3ccccc23)cc1,10µM*,3%
Cc1ccc(-n2c(O)c(C=Nc3ccc4c(c3)OCO4)c3ccccc3c2=O)cc1C,10µM*,-1%
Cc1cc(C)cc(N2C(=O)CS(=O)(=O)C23C(=O)N(Cc2ccc(F)cc2)c2ccc(C)cc23)c1 (configuration not stated),u,-5%
Cn1nnnc1Sc1ncnc2scc(-c3ccccc3)c12,16µM*,3%
O=C(Nc1nc2c(ccc3ccccc32)s1)c1ccco1,-20%,-12%
Cc1ccc(-n2nc3c(c2NC(=O)C(C)(C)C)CSC3)c(C)c1,6%,0%

# Bioassay records: PubChem BioAssay, National Center for Advancing Translational Sciences (NCATS)
